According to PubChem BioAssay (NCATS):
Records with an inconclusive call do not appear. Entries that show only a call come without a potency. Active and inactive are the calls of the source. Calls follow the shape of the dose curve; as a rule, active = well fitted inhibition curve with a large enough effect; inconclusive = small, poorly fitted or top-dose-only effect; inactive = no such curve, though single readings can be large or run the other way.

Assay: Primary qHTS for small molecule stabilizers of the endoplasmic reticulum resident proteome: Secreted ER Calcium Modulated Protein (SERCaMP) assay (AID 1508630)
Settings: SH-SY5Y GLuc-SERCaMP (Gaussia luciferase released on ER calcium loss) secretion, thapsigargin, luminescence; series mostly up to 38.4 µM
Outline: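 GLuc-SERCaMP-expressing SH-SY5Y cells, pretreated 16 h with compound, are challenged with thapsigargin to empty ER calcium stores; after 4 h, coelenterazine is added directly to the medium and luminescence is imaged.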
In the case of `COc1ccc2c(c1)[nH]c1c(C)nccc12`, the Potency is reported as “inactive”. For `CC(C)(O)C1O[C@H]2CC[C@@]3(C)[C@@](O)(CC[C@H]4Cc5c([nH]c6ccccc56)[C@@]43C)C2=CC1=O` (some centres undefined), the Potency was “inactive”. For `NC(N)=NCCCCCCCCCCN=C(N)N`, the Potency was “inactive”. In the case of `CC(=O)C1=C(O)[C@@H]2[C@@H]3c4c[nH]c5cccc(c45)C[C@@H]3C(C)(C)N2C1=O`, the Potency is reported as “inactive”.
